Source: PubChem BioAssay (NCATS)
Inconclusive results are not listed. Activity calls are given as the source filed them. Unless noted, calls come from the whole dose curve; as a rule, active = well fitted curve in either direction with a large enough effect (not every such curve was filed as active); inconclusive = small, poorly fitted or top-dose-only effect, or another doubt; inactive = flat fitted curve, though single readings scatter.

Legend:
[1] = AP1 Signaling Pathway (AID 357); conditions: ME-180 AP-1-bla reporter, EGF-induced, beta-lactamase ratio, 5 h; at 17.2 µM (top of the series) unless noted;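 note: ME-180 reporter cells stimulated with EGF at its EC50 level; % is set by controls: 0 for no effect and ±100 for the full control effect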
Method in brief: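 A ratiometric CCF4 readout (405 nm excitation; 460 and 530 nm emission) quantified AP-1-driven beta-lactamase in ME-180 cells after 5 h with compound and EC50 EGF; AC50 values were derived for activators and inhibitors.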

[2] = NFAT Signaling Pathway (AID 444); conditions: Jurkat NFAT-bla M1, carbachol, beta-lactamase ratio, 5 h; at 17.2 µM (top of the series) unless noted;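 note: carbachol stimulus at about its EC50 of 1 µM final; % is set by controls: 0 for no effect and ±100 for the full control effect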
Method in brief: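 Read-out: CCF4 FRET ratio (460 nm/530 nm) after 1 h RT dye loading, used for %activity and AC50 from titration series. Cells: Jurkat NFAT-β-lactamase/M1 line, treated with compound plus 1 uM carbachol for 5 h, 37 °C.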

[3] = Stat Signaling Pathway (AID 446); conditions: ME-180 (cervical carcinoma) SIE beta-lactamase reporter, IL-6 stimulated, 5 h; at 17.2 µM (top of the series) unless noted;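 note: ME-180 cervical cancer cells given 40 pM IL-6 alongside compound; SIE-controlled beta-lactamase reporter measured as 460/530 nm FRET emission ratio; % is set by controls: 0 for no effect and ±100 for the full control effect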
Method in brief: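 Emission at 460 and 530 nm (excitation 405 nm) reports SIE-controlled beta-lactamase in ME-180 cells. Cells received compound with 40 pM IL-6 for 5 hrs at 37 C; data scaled between 300 pM IL-6 and 125 nM JAK-inhibitor controls.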

[4] = molecular target: Glucocorticoid receptor (Homo sapiens) (UniProt P04150); assay: GR-GFP Redistribution (AID 450;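 active = compounds whose dose series gives a full or clear partial fitted curve of increased nuclear translocation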; note: potency is the fitted concentration of half-maximal effect)
[5] = molecular target: Glucocorticoid receptor (Homo sapiens) (UniProt P04150); assay: GR-EFC Redistribution (AID 451; calls by dose curve; note: potency is the fitted concentration of half-maximal effect); conditions: CHO-K1 GR-EFC translocation, beta-gal luminescence, 2 h
Method in brief: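 Translocation of GR-ED fusion to nuclear EA restores b-gal, read by luminescence after 1 h room-temperature detection. Engineered CHO-K1 biosensor cells, 1,000/well, exposed 2 h at 37 C to titrations up to 46 uM final.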

[6] = molecular target: Mitogen-activated protein kinase 10 (Mus musculus) (UniProt Q61831); assay: JNK3 AlphaScreen Assay (AID 530);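 note: kinase came from lysate of stimulated human HepG2 cells; signal reports phosphorylation of biotinylated GST-cJun 1-79 at Ser73 with 10 µM ATP; % is set by controls: 0 for no effect and ±100 for the full control effect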
Method in brief: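 qHTS titrations with 15 min compound pre-incubation before adding ATP (10 uM final). Read-out: AlphaScreen of Ser73-phosphorylated biotin-GST-cJun using HepG2 lysate JNK3 activated by IL-1β and TNFα.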

[7] = molecular target: 3',5'-cyclic-AMP phosphodiesterase 4B (Homo sapiens) (UniProt Q07343); assay: qHTS Assay for Inhibitors of PDE-IV (AID 607; active = well fitted activation curve with a large enough effect in the main read-out, with a control signal flat, not every such curve was filed as active; note: % of control where 0% means no effect)
Method in brief: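 The readout is membrane depolarisation from a cAMP-sensing CNG channel, detected with a potential dye at ex 535/em 590. Cells were HEK293-derived (endogenous PDE-IV) at 1000 cells/well, titrated up to 22.9 uM final.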

[8] = molecular target: Guanine nucleotide-binding protein G(i) subunit alpha-1 (Homo sapiens) (UniProt P63096); assay: qHTS Assay for Inhibitors of RGS12 GoLoco Motif Activity (Green Fluorophore) (AID 879; active = well fitted curve in the direction sought with a large enough effect; an effect the other way counts as inactive or inconclusive;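 note: 0% = labeled peptide with Gαi1 and full inhibition = labeled peptide alone without protein; negative values mean loss of peptide binding seen as reduced polarization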)
Method in brief: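 A drop in FITC polarization marked displacement of the FITC-tagged RGS12 GoLoco peptide (10 nM) from Gαi1 (50 nM). Compounds were incubated 10 min at room temperature in Tris pH 7.5 buffer containing 150 mM NaCl, 0.1 mM GDP and 0.05% NP40; unlabeled peptide titration served as control.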

[9] = qHTS Assay for Identification of Small Molecule Agonists for Thrombopoietin (TPO) Signaling Pathway (AID 917; active = well fitted curve in the direction sought with a large enough effect; an effect the other way counts as inactive or inconclusive; note: % is set by controls: 0 for no effect and ±100 for the full control effect)
Method in brief: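 Quantitative HTS for pathway activators: compounds were pin-transferred onto IL-3-starved Ba/F3 cells expressing human TPO receptor, TPO was added at its EC50 (26 pM final), and after 24 hrs at 37 C reporter luciferase was measured.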

[10] = molecular target: Muscarinic acetylcholine receptor M1 (Rattus norvegicus) (UniProt P08482); assay: qHTS Assay for Antagonists of Acetylcholine Muscarinic M1 Receptor: Measurement of IP-One Response (AID 944; active = well fitted curve in the direction sought with a large enough effect; an effect the other way counts as inactive or inconclusive; note: nearly all actives have a fitted effect of over 75% in size)
Method in brief: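 Antagonist mode with rat M1 receptor transfected into CHO cells. Compound is added first for 10 min, carbachol at its EC80 follows for 30 min, and lysis reagents then allow TR-FRET detection of accumulated IP1.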

[11] = molecular target: Pyruvate kinase (Leishmania mexicana) (UniProt Q27686); assay: qHTS Validation Assay for Inhibitors of Leishmania Mexicana Pyruvate Kinase (AID 945; active = well fitted curve in the direction sought with a large enough effect; an effect the other way counts as inactive or inconclusive;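 note: 0% = DMSO only neutral control wells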)
Method in brief: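 Eight-point qHTS titrations in triplicate, data normalized to DMSO neutral control. Reaction: 0.2 nM LmPYK E451W mutant, 0.5 mM PEP, 0.1 mM ADP, 7 mM MgCl2, pH 7.2, one hour at room temperature; luminescent ATP detection.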

[12] = molecular target: Pyruvate kinase PKM (Homo sapiens) (UniProt P14618); assay: qHTS Assay for Activators of Human Muscle Pyruvate Kinase (AID 954; active = well fitted curve in the direction sought with a large enough effect, not every such curve was filed as active;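 note: 0% = uninhibited enzyme and -100% = no enzyme or full thiadiazolimine inhibition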)
Method in brief: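 PKM2, human, >95% pure, 0.1 nM; PEP 0.5 mM (Km), ADP 0.1 mM; 50 mM imidazole pH 7.2, 50 mM KCl, 0.01% Tween 20, 0.05% BSA; 1 h RT; luciferase luminescence readout.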

[13] = molecular target: Alpha-galactosidase A (Homo sapiens) (UniProt P06280); assay: Counterscreen for Glucocerebrosidase Inhibitors: qHTS Assay for Human alpha-Galactosidase at pH 4.5 (AID 992; active = well fitted curve in the direction sought with a large enough effect; an effect the other way counts as inactive or inconclusive; note: 0% is about no effect)
Method in brief: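 Fluorogenic 4-MU alpha-D-galactoside (80 uM) hydrolysis, 2 nM enzyme, pH 4.5 citrate buffer + 0.005% Tween-20; 20 min RT; NaOH/glycine pH 10 stop; Ex365/Em440. Compounds titrated 0.7 nM–77 uM; Hill-equation AC50.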

[14] = molecular target: alpha-glucosidase (Oryza sativa, rice) (UniProt Q653V4); assay: Counterscreen for Glucocerebrosidase Inhibitors: qHTS Assay for Rice alpha-Glucosidase at pH 5.0 (AID 997; active = well fitted curve in the direction sought with a large enough effect; an effect the other way counts as inactive or inconclusive;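 note: 0% = full activity with enzyme and -100% = basal without enzyme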)
Method in brief: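 Endpoint fluorogenic assay at pH 5.0: compounds (0.7 nM to 77 uM) titrated against 4 nM rice enzyme and 400 uM 4-MU-alpha-glucoside for 20 min at room temperature; NaOH/glycine stop, read ex 365/em 440 nm, Hill-fitted AC50.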

[15] = qHTS Assay for Identification of Small Molecule Antagonists for NFkB Signaling Pathway (AID 895; active = well fitted inhibition curve with a large enough effect in the signal ratio, with a control signal flat, not every such curve was filed as active; the % refers to the signal ratio; note: % is set by controls: 0 for no effect and ±100 for the full control effect)
Method in brief: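 Beta-lactamase reporter read-out (460 and 530 nm emission ratio, 405 nm excitation, 2 hrs substrate loading RT) after 5 hr stimulation with 10 pM TNF alpha in compound-treated NFkB-bla ME-180 cells in low-serum medium.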

Pyruvate kinase (Leishmania mexicana), sequence (Q27686 2-499 E452W): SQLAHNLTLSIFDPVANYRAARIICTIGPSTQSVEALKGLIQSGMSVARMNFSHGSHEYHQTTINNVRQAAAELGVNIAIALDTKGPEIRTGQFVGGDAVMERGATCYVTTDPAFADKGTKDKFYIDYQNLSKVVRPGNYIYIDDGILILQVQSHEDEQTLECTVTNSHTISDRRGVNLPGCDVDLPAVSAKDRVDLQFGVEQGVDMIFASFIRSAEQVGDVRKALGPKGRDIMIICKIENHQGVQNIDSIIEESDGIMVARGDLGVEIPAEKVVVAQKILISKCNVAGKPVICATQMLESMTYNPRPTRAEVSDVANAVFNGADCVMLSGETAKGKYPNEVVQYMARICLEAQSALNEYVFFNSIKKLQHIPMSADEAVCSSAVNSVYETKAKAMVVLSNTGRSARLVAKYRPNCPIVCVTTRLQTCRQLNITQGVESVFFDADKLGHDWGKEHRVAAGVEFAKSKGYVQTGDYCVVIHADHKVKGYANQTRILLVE
Pyruvate kinase PKM (Homo sapiens), sequence (P14618 whole entry, looked up): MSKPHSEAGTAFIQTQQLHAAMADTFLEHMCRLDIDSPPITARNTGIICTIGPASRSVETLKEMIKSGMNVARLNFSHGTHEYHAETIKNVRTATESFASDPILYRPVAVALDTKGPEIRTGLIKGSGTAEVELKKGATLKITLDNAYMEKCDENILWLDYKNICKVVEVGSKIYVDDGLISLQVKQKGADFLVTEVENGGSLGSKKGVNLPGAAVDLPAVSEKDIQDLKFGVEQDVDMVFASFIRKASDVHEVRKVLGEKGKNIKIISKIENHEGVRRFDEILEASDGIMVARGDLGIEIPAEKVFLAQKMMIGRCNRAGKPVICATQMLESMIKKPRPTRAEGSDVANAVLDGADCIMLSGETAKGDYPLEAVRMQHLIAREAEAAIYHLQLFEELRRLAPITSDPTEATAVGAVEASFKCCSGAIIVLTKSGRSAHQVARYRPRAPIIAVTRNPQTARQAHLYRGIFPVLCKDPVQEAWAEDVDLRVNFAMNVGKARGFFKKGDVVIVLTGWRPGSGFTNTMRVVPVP
Alpha-galactosidase A (Homo sapiens), sequence (P06280 whole entry, looked up): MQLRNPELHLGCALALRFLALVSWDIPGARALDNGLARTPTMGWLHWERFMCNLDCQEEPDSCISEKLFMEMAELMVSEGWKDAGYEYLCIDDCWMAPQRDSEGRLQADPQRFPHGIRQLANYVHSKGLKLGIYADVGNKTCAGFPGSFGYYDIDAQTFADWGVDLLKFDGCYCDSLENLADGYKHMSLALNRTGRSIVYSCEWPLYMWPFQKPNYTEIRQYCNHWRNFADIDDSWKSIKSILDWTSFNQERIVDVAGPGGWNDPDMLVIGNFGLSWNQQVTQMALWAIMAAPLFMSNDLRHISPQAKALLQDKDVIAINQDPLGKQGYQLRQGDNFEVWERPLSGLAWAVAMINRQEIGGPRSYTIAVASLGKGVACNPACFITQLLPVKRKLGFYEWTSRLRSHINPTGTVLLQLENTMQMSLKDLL
Guanine nucleotide-binding protein G(i) subunit alpha-1 (Homo sapiens), sequence (P63096 whole entry, looked up): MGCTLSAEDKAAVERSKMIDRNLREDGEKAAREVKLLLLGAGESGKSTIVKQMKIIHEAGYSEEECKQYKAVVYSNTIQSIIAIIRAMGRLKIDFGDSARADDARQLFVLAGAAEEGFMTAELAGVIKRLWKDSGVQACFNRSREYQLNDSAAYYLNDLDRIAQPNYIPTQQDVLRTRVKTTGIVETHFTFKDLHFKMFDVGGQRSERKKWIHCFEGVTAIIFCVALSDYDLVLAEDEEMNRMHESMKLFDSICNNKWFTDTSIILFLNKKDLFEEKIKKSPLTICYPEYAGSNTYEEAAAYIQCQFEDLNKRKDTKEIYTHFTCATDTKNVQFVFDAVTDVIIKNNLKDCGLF
Glucocorticoid receptor (Homo sapiens), sequence (P04150 whole entry, looked up, the tested form may be a part): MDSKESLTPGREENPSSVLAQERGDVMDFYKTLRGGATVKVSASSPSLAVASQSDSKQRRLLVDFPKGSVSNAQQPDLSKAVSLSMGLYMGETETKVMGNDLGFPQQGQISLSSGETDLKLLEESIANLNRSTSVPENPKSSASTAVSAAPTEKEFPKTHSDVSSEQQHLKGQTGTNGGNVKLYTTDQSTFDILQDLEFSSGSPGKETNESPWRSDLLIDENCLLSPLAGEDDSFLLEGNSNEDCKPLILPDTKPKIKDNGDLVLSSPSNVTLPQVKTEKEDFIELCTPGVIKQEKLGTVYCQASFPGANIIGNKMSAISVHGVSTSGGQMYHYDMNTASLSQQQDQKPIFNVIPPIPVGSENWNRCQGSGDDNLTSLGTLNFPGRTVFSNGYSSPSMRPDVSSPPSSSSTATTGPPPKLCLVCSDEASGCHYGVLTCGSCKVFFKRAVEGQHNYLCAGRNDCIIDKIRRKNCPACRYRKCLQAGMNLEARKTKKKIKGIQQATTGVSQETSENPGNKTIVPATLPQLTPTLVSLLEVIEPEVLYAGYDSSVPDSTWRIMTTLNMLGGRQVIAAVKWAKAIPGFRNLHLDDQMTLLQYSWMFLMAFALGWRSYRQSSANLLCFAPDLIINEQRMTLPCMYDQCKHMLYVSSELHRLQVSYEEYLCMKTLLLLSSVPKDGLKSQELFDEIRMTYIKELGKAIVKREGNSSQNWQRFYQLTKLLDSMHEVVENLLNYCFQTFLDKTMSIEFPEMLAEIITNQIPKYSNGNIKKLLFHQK
3',5'-cyclic-AMP phosphodiesterase 4B (Homo sapiens), sequence (Q07343 whole entry, looked up): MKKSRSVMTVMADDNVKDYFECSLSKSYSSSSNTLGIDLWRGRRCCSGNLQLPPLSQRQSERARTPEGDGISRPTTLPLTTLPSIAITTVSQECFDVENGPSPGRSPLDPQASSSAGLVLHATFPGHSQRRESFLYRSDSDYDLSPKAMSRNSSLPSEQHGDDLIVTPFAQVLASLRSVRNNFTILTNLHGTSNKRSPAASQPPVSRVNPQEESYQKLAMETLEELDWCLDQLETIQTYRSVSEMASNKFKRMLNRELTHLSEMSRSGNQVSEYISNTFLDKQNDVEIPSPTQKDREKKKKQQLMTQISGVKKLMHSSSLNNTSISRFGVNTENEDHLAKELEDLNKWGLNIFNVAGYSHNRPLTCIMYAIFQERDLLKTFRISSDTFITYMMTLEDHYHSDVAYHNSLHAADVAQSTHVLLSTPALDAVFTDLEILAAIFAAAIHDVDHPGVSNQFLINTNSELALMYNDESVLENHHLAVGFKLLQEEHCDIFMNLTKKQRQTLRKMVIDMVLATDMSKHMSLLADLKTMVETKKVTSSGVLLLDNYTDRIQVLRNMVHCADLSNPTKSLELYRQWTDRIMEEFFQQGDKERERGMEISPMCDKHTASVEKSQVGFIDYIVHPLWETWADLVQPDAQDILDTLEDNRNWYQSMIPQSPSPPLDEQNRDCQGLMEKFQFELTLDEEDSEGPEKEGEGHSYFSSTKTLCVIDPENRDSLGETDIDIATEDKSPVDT
Muscarinic acetylcholine receptor M1 (Rattus norvegicus), sequence (P08482 whole entry, looked up): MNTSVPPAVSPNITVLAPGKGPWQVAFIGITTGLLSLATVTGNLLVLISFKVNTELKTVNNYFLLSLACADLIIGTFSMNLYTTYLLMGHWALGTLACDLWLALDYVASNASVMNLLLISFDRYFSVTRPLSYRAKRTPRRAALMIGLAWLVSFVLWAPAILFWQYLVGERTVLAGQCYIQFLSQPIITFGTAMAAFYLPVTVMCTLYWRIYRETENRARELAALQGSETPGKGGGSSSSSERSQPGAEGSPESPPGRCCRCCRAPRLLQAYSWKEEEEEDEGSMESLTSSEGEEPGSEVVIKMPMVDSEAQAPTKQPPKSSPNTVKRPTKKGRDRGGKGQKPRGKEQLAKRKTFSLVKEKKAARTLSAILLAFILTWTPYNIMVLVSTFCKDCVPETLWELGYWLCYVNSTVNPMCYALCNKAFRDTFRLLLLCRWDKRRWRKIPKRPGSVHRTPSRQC

c1ccc(-n2ncc3c(N4CCCC4)ncnc32)cc1
inactive: activity change, negative = inhibition [1] -17.5% | activity change, negative = inhibition [2] 14.9% | activity, negative = inhibition [3] -6.73% | Potency [4] > 20.6 µM

O=C(CN1C(=O)c2ccccc2C1=O)NCc1ccncc1
inactive: activity change, negative = inhibition [1] -3.15% | activity change, negative = inhibition [2] -0.713% | activity, negative = inhibition [3] 5.8% | Potency [4] > 20.6 µM

CCC(NC(=O)Nn1cnnc1)(C(F)(F)F)C(F)(F)F
inactive: activity change, negative = inhibition [1] 21.2% | activity change, negative = inhibition [2] -0.332% | activity, negative = inhibition [3] 5.97% | Potency [4] > 20.6 µM

COc1ccc(-c2oc3ncn4nc(Cc5ccccc5)nc4c3c2-c2ccc(OC)cc2)cc1
inactive: activity change, negative = inhibition [1] -0.634% | activity change, negative = inhibition [2] -13% | activity, negative = inhibition [3] -13.3% | Potency [4] > 20.6 µM

CN(C)c1ccc(C2C3C(=O)N(c4ccc(C(=O)O)cc4)C(=O)C3ON2c2ccccc2)cc1 (stereo not given)
inactive: activity change, negative = inhibition [1] -1.48% | activity change, negative = inhibition [2] 17.3% | activity, negative = inhibition [3] 5.33% | Potency [4] > 20.6 µM

COc1ccc(/C(O)=C2/C(=O)C(=O)N(CCN3CCOCC3)C2c2ccccn2)cc1 (stereo not given)
inactive: activity change, negative = inhibition [1] 7.11% | activity change, negative = inhibition [2] 6.7% | activity, negative = inhibition [3] 0.702% | Potency [4] > 20.6 µM

Cn1c(=O)c2c(nc(NCc3ccc4c(c3)OCO4)n2Cc2ccccc2F)n(C)c1=O
inactive: activity change, negative = inhibition [1] -24.1% | activity change, negative = inhibition [2] -14% | activity, negative = inhibition [3] -25.4% | Potency [4] > 20.6 µM

O=C1c2ccccc2C(=O)N1CCN1CCc2ccccc21
inactive: activity change, negative = inhibition [1] -29% | activity change, negative = inhibition [2] 1.23% | activity, negative = inhibition [3] -3.43% | Potency [4] > 20.6 µM

N#C/C(C(=O)N1CCCCC1)=C1\Nc2ccccc2S1
inactive: activity change, negative = inhibition [1] -15% | activity change, negative = inhibition [2] 11.9% | activity, negative = inhibition [3] -10.3% | Potency [4] > 20.6 µM

CC(NC(=O)NCCCC(=O)O)(C(F)(F)F)C(F)(F)F
inactive: activity change, negative = inhibition [1] 1.88% | activity change, negative = inhibition [2] -1.55% | activity, negative = inhibition [3] 1.17% | Potency [4] > 20.6 µM

O=C(CC1SC2=NCCN2C1=O)Nc1ccccc1 (stereo not given)
inactive: activity change, negative = inhibition [1] 4.21% | activity change, negative = inhibition [2] 19% | activity, negative = inhibition [3] -5.25% | Potency [4] > 20.6 µM

C[N+](C)(C)CCN[N@@+]1(C)CCCc2ccccc21
inactive: activity change, negative = inhibition [1] -2.74% [at 7.69 µM] | activity change, negative = inhibition [2] -8.45% [at 7.69 µM] | activity, negative = inhibition [3] 7.61% [at 7.69 µM] | Potency [4] > 46 µM | Potency [5] > 9.22 µM | activity change, negative = inhibition [6] 4.98% [at 11.4 µM] | Potency [7]

CCCCCC[C@@H]([C@H](C)O)n1cnc2c(N)ncnc21
inactive: activity change, negative = inhibition [1] -20.5% [at 38 µM] | activity change, negative = inhibition [2] -4.53% [at 38 µM] | activity, negative = inhibition [3] 25.6% [at 38 µM] | Potency [4] > 46 µM | Potency [5] > 46 µM | Potency [6] | Potency [7] | outcome [8] | Potency [9] | Potency [10] | Potency [11] | outcome [12] | outcome [13] | outcome [14]

CCNC(=O)[C@@H]1O[C@@H](n2cnc3c(N)nc(NCCc4ccc(CCC(=O)O)cc4)nc32)[C@H](O)[C@@H]1O
inactive: activity change, negative = inhibition [1] -2.01% [at 38 µM] | activity change, negative = inhibition [2] 4.74% [at 38 µM] | activity, negative = inhibition [3] 22.6% [at 38 µM] | Potency [4] > 46 µM | Potency [5] > 46 µM | Potency [7] | outcome [8] | Potency [15] | Potency [9] | Potency [11] | outcome [12] | outcome [13] | outcome [14]

COc1ccc(/C(O)=C2\C(=O)C(=O)N(c3cc(C)on3)C2c2cccc(OC)c2OC)cc1C (stereo not given)
inactive: activity change, negative = inhibition [1] -5.37% | activity change, negative = inhibition [2] 6.15% | activity, negative = inhibition [3] -17.9% | Potency [4] > 20.6 µM

CC(C)(C(=O)O)c1ccc([C@@H](O)CCCN2CCC(C(O)(c3ccccc3)c3ccccc3)CC2)cc1
inactive: activity change, negative = inhibition [1] 8.57% [at 38 µM] | activity change, negative = inhibition [2] 8.69% [at 38 µM] | activity, negative = inhibition [3] 11.8% [at 38 µM] | Potency [4] > 46 µM | Potency [5] > 46 µM | Potency [6] | outcome [8] | Potency [9] | Potency [11] | outcome [12] | outcome [13] | outcome [14]

CC(=O)O[C@@H]1C[C@]2(C)[C@H](C[C@@H](O)[C@H]3[C@@]4(C)CC[C@@H](O)[C@@H](C)[C@@H]4CC[C@@]32C)/C1=C(\CCC=C(C)C)C(=O)O
inactive: activity change, negative = inhibition [1] -14.6% [at 38 µM] | activity change, negative = inhibition [2] -0.766% [at 38 µM] | activity, negative = inhibition [3] 11.2% [at 38 µM] | Potency [4] > 46 µM | Potency [5] > 46 µM | Potency [6] | Potency [7] | outcome [8] | Potency [9] | Potency [10] | Potency [11] | outcome [12] | outcome [13] | outcome [14]

O=C(CSc1ncnc2nc[nH]c12)c1ccccc1
inactive: activity change, negative = inhibition [1] -9.01% [at 7.69 µM] | activity change, negative = inhibition [2] 11.7% [at 7.69 µM] | activity, negative = inhibition [3] 1.65% [at 7.69 µM] | Potency [4] > 46 µM | Potency [5] > 9.22 µM | activity change, negative = inhibition [6] -0.309% [at 11.4 µM] | Potency [7]
